Reference: the supplement of paper PMC6555819

Tests used:
Experiment in all cases: PBM binding z-score (relative to random genomic background probes); higher = stronger binding; sequences stand for … in GC…GCGATTGACAGCGTAGAATGAAGG
[1] = test system: RARb homodimer (NR concentration 270 nM)
Procedure, shortened: (§1)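 On custom Agilent 4×180K arrays, double-stranded probes with 34-nt variable regions carried direct-repeat seeds, single-nucleotide variants, half-site ablations or random human genomic background. Ligand-free nuclear receptor dimers were applied for 1 h, and binding was read with antibodies against each partner (one per run). Binding z-scores come from regression-normalized fluorescence, with the random background probes as reference.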

[2] = test system: RARg:RXRa (NR concentration 270 nM, RXRa partner concentration 90 nM)
Procedure, shortened: as §1

[3] = test system: RARg homodimer (NR concentration 270 nM)
Procedure, shortened: as §1

[4] = test system: RXRa DBDmut IVT, anti-RXR (DBD mutation: RXRa K156A/R161A, NR concentration 90 nM)
Procedure, shortened: as §1

[5] = test system: RXRa homodimer (NR concentration 180 nM)
Procedure, shortened: as §1

[6] = test system: THRa:RXRa (NR concentration 90 nM, RXRa partner concentration 90 nM)
Procedure, shortened: as §1

[7] = test system: THRa homodimer (NR concentration 90 nM)
Procedure, shortened: as §1

[8] = test system: VDR homodimer (NR concentration 270 nM)
Procedure, shortened: as §1

| Sequence | PBM binding z-score [1] | PBM binding z-score [2] | PBM binding z-score [3] | PBM binding z-score [4] | PBM binding z-score [5] | PBM binding z-score [6] | PBM binding z-score [7] | PBM binding z-score [8] |
| --- | --- | --- | --- | --- | --- | --- | --- | --- |
| CCGACTAGGGCAAGGTTACCATAACGCACAGCCA | 1.42 | 1.33 | 1.66 | 0.121 | 1.08 | 1.23 | 0.242 | 0.0806 |
| TAGCCTAGGTCACGCGGGCCAGTATAGTGTCGGC | 3.49 | 5.13 | 5.55 | 0.633 | 4.2 | 3.74 | 1.61 | 0.563 |
| TCGAGTAGGTTACCAATGGGGCATACAGCTTTCT | 0.633 | 1.41 | 0.627 | 0.223 | 1.01 | 0.248 | -0.753 | -0.212 |
| TAGCCCAGGTCATGGGCCAGTATACCACGCGAAC | 2.61 | 4.42 | 4.43 | 0.576 | 4.06 | 3.69 | 2.3 | 1.08 |
| CTTCAAAGTTCAAGGTAACGTAACAGAAAGCAGC | 3.62 | 5.19 | 6.14 | 4.34 | 4.62 | 2.96 | 1.34 | 3.44 |
| ACTTTTAGTTGACTTAGGGCAACCGATACGACGC | 1.37 | 1.1 | 1.22 | 1.12 | 0.756 | 1.64 | 0.763 | 0.282 |
| CCGACTGGCGCATAAGGTTACCATAAGCCAGCCC | 0.729 | 0.235 | 0.126 | -0.135 | 0.736 | 2.26 | 1.56 | 0.005 |
| CGAACTAGGTCACGGACAGTGAATCTCCGCACGC | 3.36 | 5.11 | 5.73 | 1.82 | 3.99 | 3.53 | 2.1 | 0.814 |
| ACCGAAAGGTCGACGAGGTGAGTATACACCGTTT | 3.18 | 4.28 | 4.13 | 1.58 | 4.27 | 3.61 | 0.645 | 1.01 |
| CCTTACGGGTCAAGGTTAGAGCACGGGTGGTACG | 3.19 | 4.77 | 4.65 | -0.0809 | 4.97 | 2.94 | 0.656 | 1.05 |
| CCTGACGGGTCACTGACAGGTTATAGCATTTGGA | 2.98 | 5.4 | 4.25 | 1.04 | 4.25 | 2.44 | 0.0984 | 0.76 |
| CCAGACAGGTGATAAGGTAACTCAGCCTCGATTA | 0.435 | 0.392 | 0.586 | 0.284 | 0.276 | 1.77 | 1.72 | 0.103 |
| CGTCCAAGGTCATAGGATGTCAGTGAAGACAGAT | 4.04 | 5.95 | 6.37 | 3.93 | 6.11 | 4.28 | 2.46 | 3.2 |
| CCTAGCAGGCCATGGTCACTCAAGCATTTCGCTT | 0.33 | -0.134 | 0.141 | -0.0842 | -0.236 | -0.37 | -0.618 | -0.529 |
| TCATATAGGTTAATGCTAGGTGAAAGTCCGATCT | 1.41 | 1.98 | 1.16 | 1.64 | 1.48 | 2.53 | 1.08 | 0.748 |
| TCTTGTAGATCAATAGGGGTTAAGAAAGTGCGCT | 1.26 | 1.07 | 0.498 | 1.53 | 2.18 | 2.19 | 0.19 | 0.671 |
| CCTCGGAGGACAACAGGAGTTCAGAGCTGCCAGA | 1.91 | 1.7 | 1.9 | 0.979 | 0.335 | 1.17 | -0.102 | 2.95 |
| GCAGACAGGTGGAACGCAGGTAACTCAGGGTGGC | -0.721 | -0.378 | -0.569 | -0.849 | -0.144 | 0.751 | -0.601 | -0.591 |
| ATCTCTAGGTAACCAAGTTCACTGAATGCCGAAC | 2.26 | 1.55 | 1.41 | 1.74 | 1.36 | 2.34 | 1.27 | 3.34 |
| GCTCTGAGGACAAGGTCAGAGCTTTGTCCGTAGA | 2.95 | 3.16 | 3.63 | 1.43 | 2.38 | 3.95 | 3.55 | 1.11 |
| TCTTGTAGATCAGCAGCTTAAGAAAGCTGGCCAA | -0.684 | -0.435 | -0.915 | 0.258 | -0.355 | -0.626 | -0.605 | -0.685 |
| ATCTCCAGGTAAGACTCAGTTCAGTGAAGAACGC | 0.752 | 0.584 | 0.474 | 0.412 | 0.366 | 1.1 | 1.32 | 1.27 |
| TCTAGTTGGTCAAAGATCACACACTCGAAATGCG | 0.919 | 1.57 | 0.992 | 1.48 | 1.61 | 0.536 | 0.263 | 0.452 |
| CCTGCTAGGTCATGCTCAGCTAATCTACAGTATG | 2.76 | 3.89 | 4.39 | 2.05 | 2.4 | 2.57 | 0.87 | 0.178 |
| TAATATAGGTAAATGCTAGGTGAAAGTCCGATCT | 0.28 | 0.642 | 0.601 | 0.344 | 0.568 | 1.4 | 0.419 | 0.275 |
| CTCGAAAGGTCGTGCTCAGGTGAGCATACCAAAC | 2.63 | 5.53 | 4.45 | 2.21 | 5.55 | 4.12 | 1.23 | 0.533 |
| GCTCGGAGGACAAGGTCAGACCTTTGTCCGTAGA | 3.1 | 3.68 | 3.51 | 0.424 | 3.12 | 2.94 | 1.47 | 0.924 |
| CCTACTGGGCCAAAGGTCATCGATTCCAATGCTC | 4.9 | 6.09 | 5.38 | 0.987 | 7.08 | 3.65 | 0.966 | 2.04 |
| CGTCCAAGGTCAGCAGCTCAGTGAAAGCGACGTG | 3.86 | 5.03 | 5.8 | 2.64 | 4.07 | 3.44 | 1.99 | 0.868 |
